G9a inh: qHTS Assay for Inhibitors of Histone Lysine Methyltransferase G9a. Histone-lysine N-methyltransferase EHMT2 (Homo sapiens), Q96KQ7. G9a H3K9 monomethylation, AlphaScreen, 2 h. Potency, µM (highest dose often 102 µM), most hits filed as inhibitors. AID 504332, 2011. 350,000 tested, 8.8% active; also: nearly all actives have a fitted effect of over 75% in size
Target sequence (Q96KQ7 913-1193 limits assumed): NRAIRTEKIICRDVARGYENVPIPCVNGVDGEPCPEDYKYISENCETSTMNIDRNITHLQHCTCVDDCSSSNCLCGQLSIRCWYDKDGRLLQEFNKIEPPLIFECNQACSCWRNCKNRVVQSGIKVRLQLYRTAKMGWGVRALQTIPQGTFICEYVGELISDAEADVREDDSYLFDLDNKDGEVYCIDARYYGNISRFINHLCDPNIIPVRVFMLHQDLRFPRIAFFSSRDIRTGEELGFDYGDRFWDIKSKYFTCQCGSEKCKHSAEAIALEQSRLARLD
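AlphaScreen detection with an anti-monomethyl H3K9 antibody quantified product after a 2 h room-temperature reaction containing 500 nM biotinylated H3K9 peptide, 20 µM SAM and 20 nM enzyme, which had been preincubated 15 min with compound.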
JMJD2A Tudor inh: qHTS Assay for Inhibitors of JMJD2A-Tudor Domain | Lysine-specific demethylase 4A (Homo sapiens), O75164 | AlphaScreen JMJD2A-Tudor / H3K4me3 peptide binding | Potency, µM (top dose mostly 114 µM), hits mostly inhibitors | 390,000 tested, 4.4% active | AID 504339, 2011; also: nearly all actives have a fitted effect of over 50% in size
TDP1 block: qHTS Assay for Inhibitors of Tyrosyl-DNA Phosphodiesterase (TDP1); recombinant TDP1, AlphaScreen DNA substrate cleavage; Potency, µM (top dose mostly 130 µM), hits mostly inhibitors; 350,000 tested, 0.28% active; AID 485290, 2010; also: nearly all actives have a fitted effect of over 40% in size
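Compounds were preincubated with Tdp1 (1 nM final) for 15 min at room temperature before substrate (15 nM final) started a 5 min reaction; beads (10 ug/ml final) were then added for 10 min before AlphaScreen detection.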
BAZ2B block: qHTS Assay for Inhibitors of BAZ2B. AlphaScreen BAZ2B-H3K14Ac peptide displacement. Potency, µM (series often up to 114 µM), most hits filed as inhibitors. Bromodomain adjacent to zinc finger domain protein 2B (Homo sapiens), Q9UIF8. 360,000 tested, 4.4% active; also: nearly all actives have a fitted effect of over 60% in size
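AlphaScreen displacement: compounds (up to 110uM) incubated 30 min at room temperature with a preformed 50 nM BAZ2B/50 nM biotinylated H3K14Ac peptide complex in PBS pH 7.4 with Tween-20. Donor and acceptor beads at 10 ug/mL final added, 20 min light-protected before reading.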
HP1b binding inh: HTS for Inhibitors of HP1-beta Chromodomain Interactions with Methylated Histone Tails. Chromobox protein homolog 1 (Homo sapiens), P83916. AlphaScreen HP1-beta / biotin-H3K9me3 peptide binding. Potency, µM (top dose mostly 114 µM), most hits filed as inhibitors. 390,000 tested, 0.56% active. AID 540317, 2011; also: nearly all actives have a fitted effect of over 70% in size
Target sequence (P83916 whole entry, looked up): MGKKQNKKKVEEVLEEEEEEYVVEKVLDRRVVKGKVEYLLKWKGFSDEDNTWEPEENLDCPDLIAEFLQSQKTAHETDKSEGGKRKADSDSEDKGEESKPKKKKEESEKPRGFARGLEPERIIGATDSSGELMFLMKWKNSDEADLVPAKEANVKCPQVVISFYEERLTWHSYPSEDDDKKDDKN
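Compound inhibition of the preformed complex between 50 nM HP1-beta and 50 nM biotinylated H3K9me3 peptide was read by AlphaScreen. Buffer was PBS pH 7.4 with 0.01% Tween-20. Incubations ran 30 min at room temperature, with 10 ug/mL donor/acceptor beads.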
Sfp PPTase inh: qHTS Assay for Inhibitors of Bacillus subtilis Sfp phosphopantetheinyl transferase (PPTase) | 310,000 tested, 3.5% active | 4'-phosphopantetheinyl transferase ffp (Bacillus subtilis), Q9F4F7 | Potency, µM, actives largely listed as inhibitors | Biochemical Sfp PPTase activity, qHTS;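 also: the enzyme is Sfp with the accession as filed and its product quenches rhodamine fluorescence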
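With Hepes-Na pH 7.6 buffer containing 10 mM MgCl2, Sfp (15 nM) modified BHQ-2-YbbR (12.5 uM) using rhodamine-CoA (5 uM). Two reads 30 minutes apart at 525/598 nm yielded each well's rate.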
Hits are given with their value; . = inactive; ? = inconclusive; / = no result shown; [ ] = another dose, or the depositor's remark. Compounds with a hit are over-represented: about 12% of the library has one in this group of screens. Calls follow the shape of the dose curve; as a rule, active = well fitted curve in the direction sought with a large enough effect; inconclusive = small, poorly fitted or top-dose-only effect, or another doubt; inactive = no such curve, though single readings can be large; an effect the other way counts as inactive or inconclusive.

SMILES	G9a inh	JMJD2A Tudor inh	TDP1 block	BAZ2B block	HP1b binding inh	Sfp PPTase inh
Cc1ccc(O)c(C(=O)c2cc(C(=O)NCCc3ccccc3)c(=O)n(CCc3ccccc3)c2)c1	.	.	.	.	.	.
CCOC(=O)c1c(C)sc(-c2c(-c3cc(C)ccc3C)[nH]c3c2c(=O)[nH]c(=O)n3C)c1O	?	.	.	50µM	.	/
NC(=O)CSc1nnc2ccc(-c3ccc(F)cc3)nn12	.	.[11.4 µM]	.	.	.	.
O=C(NCc1n[nH]c(=S)n1-c1ccc(Cl)c(Cl)c1)c1ccc(S(=O)(=O)N2CCOCC2)cc1	8.91µM	.	.	.	.	.
CC(C)(C)c1ccc(-c2nc(N)nc(N)n2)cc1	/	.	/	.	.	.
COc1ccc(OC2C(O)COC2/C=C/c2ccccc2)cc1 (stereo not drawn)	/	/	.[21 µM]	/	/	.
CCS(=O)(=O)Nc1cccc(C2=NN(S(=O)(=O)c3ccc(C)cc3)C(c3ccco3)C2)c1 (stereo not drawn)	?	?	.	/	.	50.1µM
COc1ccc(Cl)cc1NCCC(O)c1ccc(F)cc1 (stereo not drawn)	35.5µM	?	/	?	.	.
COc1ccc(CNc2ncnc3ccc(-c4c(C)noc4C)cc23)c(OC)c1	.[0.501 µM]	/	/	/	/	.
CCCCCCCC(=O)NNC(=O)CCC(=O)O	.[0.501 µM]	.	.	.	.	.
COc1cccc(Cn2c(=O)c(C)nc3cnc(OCc4ccccc4)nc32)c1	.[12.7 µM]	/	/	/	/	.
CCn1c(COc2ccc(C)cc2)nc2ccccc21	.	.	.	.	.	.
CCN1CCN(c2ccc(S(=O)(=O)N3CCCCC3)cc2NC(=O)c2cccc(C)c2)CC1	50.1µM	.	.	.	.	/
CCCCNC(=O)CSc1nc(N)c(C(=O)Nc2ccc(OC)cc2)s1	/	.	.	.	.	.
CC1(C)C2CCC1(C)C(NC(=O)COC(=O)c1ccc(S(C)(=O)=O)c([N+](=O)[O-])c1)C2 (stereo not drawn)	/	.	.	/	.	/
CCOC(=O)C1=C(C)NC(C)=C(C(=O)OCC)C1C(=O)OCC(=O)NC1CCCCC1	/	.	.	/	.	/
COc1ccc(CCN2C(=O)N(c3ccc(C)cc3)C(=O)C2CC(=O)Nc2ccc(OC)cc2)cc1 (stereo not drawn)	.	.	.	.	.	/
CCOC(=O)C1=C(COC(=O)/C=C/c2ccco2)NC(=O)NC1C (stereo not drawn)	.[0.501 µM]	28µM	/	50µM	?	/
O=C(C1COc2ccccc2O1)N1CCN(c2nc3c(F)cccc3s2)CC1 (stereo not drawn)	.	.	.	.	.	/
COc1ccc(CNC(=O)OCc2nccnc2C(=O)Nc2ccc(Br)cn2)cc1	/	.	.	.	.	.
Cc1ccc(C)c(N2CCN(CCCc3ccccc3)CC2)c1	.	.	/	.	.	.
CN(/N=C/c1ccc([N+](=O)[O-])o1)c1ccccc1	22µM	32µM	.	14µM	35µM	.
O=C(CCN1CCN(c2ccccc2F)CC1)c1ccc(Br)cc1	3.2µM	.	.	.	.	.
O=C(O)/C=C\C(=O)Nc1ccccc1F	?	.	.	.	.	.
O=C1NC(=S)NC1=Cc1ccco1	/	22µM	/	/	35µM	/
SMILES	G9a inh	JMJD2A Tudor inh	TDP1 block	BAZ2B block	HP1b binding inh	Sfp PPTase inh
COc1ccccc1NS(=O)(=O)c1cc(NC(=O)c2cc[n+]([O-])cc2)ccc1N1CCCC1	?	63µM	.	/	?	11µM
COC(=O)c1ccc(CSc2nnc(Nc3ccccc3OC)s2)o1	?	.	.	.	.	.
O=C(O)CCCC(=O)NCc1c(Cl)cccc1Sc1ccc(Cl)cc1	/	.	.	.	.	79µM
Cc1ccc(C(=O)N/C(=C\c2ccco2)C(=O)NCCCn2ccnc2)cc1	.	22.4µM	.	7.94µM	.	.
CCc1ccc(N2CC(C(=O)Nc3ccc(S(=O)(=O)N4CCOCC4)cc3)CC2=O)cc1 (stereo not drawn)	50.1µM	.	/	.	.	/
Cc1ccc(NC(=O)CSC2=C(C#N)C(c3ccco3)C3=C(CCCC3=O)N2)cc1 (stereo not drawn)	.[12.7 µM]	?	.	?	.	10µM
COC(=O)n1c(=S)oc2cc(Cl)ccc21	2.5µM	/	.	.	/	25µM
CC(C)(C)C(=O)/C(C#N)=C/c1cccs1	.	.	.	.	.	.
O=C(CNc1cccc(S(=O)(=O)N2CCCC2)c1)Nc1ccc(C(F)(F)F)cc1	.	.	.	.	.	/
O=C(Nc1ccc(Br)cc1)c1ccc2ncsc2c1	45µM	.	.	.	.	?
Cc1ccccc1Nc1nc(N)nc(CSc2nnnn2C)n1	.	?	.	56µM	.	.
Cc1ccc(S(=O)(=O)N2CCN(C(=O)CCc3c[nH]c4ccccc34)CC2)c(C)c1	8.9µM	.	.	.	.	/
O=C(O)C1CC=CCC1C(=O)Nc1ccccc1 (stereo not drawn)	?	?	22µM	?	.	.
CCn1c(SCC(=O)Nc2ccccc2C(=O)OC)nnc1-c1ccc(N)cc1	45µM	.	.	.	.	.
COC(=O)c1c(NC(=S)Nc2ccc(C(=O)N3CCOCC3)cc2)sc2c1CCC2	50µM	.	.	.	.	?
COc1ccc(C2/C(=C(/O)c3ccccc3)C(=O)C(=O)N2CCO)cc1 (stereo not drawn)	45µM	.	.	.	.	.
CCCCOCCCNC(=O)CC(C)c1ccccc1 (stereo not drawn)	.	.	.	.	.	.
COCCNC(=O)/C(C#N)=C/c1cccc(/C=C(\C#N)C(=O)NCCOC)c1	.	.	.	.	.	20µM
Cc1ccc(NCc2nnc(SCC(=O)Nc3cccc(O)c3)n2CC2CCCO2)c(C)c1 (stereo not drawn)	56.2µM	?	.	?	.	.
Nn1c(Cc2ccccc2F)nnc1SCn1nnc2ccccc2c1=O	25.1µM	.	.	.	.	.
NC(=O)c1ccc(NC(=O)COC(=O)c2cc([N+](=O)[O-])ccc2N2CCOCC2)cc1	12.6µM	.	/	.	.	/
Cc1ccc(Cn2c(C(=O)NCc3ccccc3Cl)cc3sccc32)cc1	?	.	.	.	.	/
O=C(CCCSc1nc2ccccc2[nH]1)NCc1ccccc1Cl	35µM	.	.	.	?	.
CS(=O)(=O)C1=NSC2=NC(=O)/C(=C\c3ccc(OS(=O)(=O)c4ccccc4)cc3)C(=N)N21	/	?	.	50µM	.	.
COc1ccc(C(=O)OCC(N)=O)cc1[N+](=O)[O-]	.	.	.	.	.	.
C=CCn1c(C2CCCCC2)n[nH]c1=S	20µM	5.62µM	.	.	.	.
CCc1ccc(CN2CCCC(C(=O)N3CCCCC3)C2)cc1 (stereo not drawn)	8.9µM	45µM	/	79µM	.	.
O=C(CNc1ccc2ccccc2c1)N/N=C/c1cc2ccccc2nc1Cl	10µM	?	.	?	.	.
CCOc1ccc(CN(C)c2nc(-c3cccnc3)nc3ccccc23)cc1OC	?	?	.	35µM	.	.

Screening results from PubChem.
